Experimental data reported in PubChem BioAssay (NCATS).
Results filed as inconclusive are left out. The source made the active and inactive calls. Unless noted, calls follow the shape of the dose curve; as a rule, active = well fitted curve in the direction sought with a large enough effect; inconclusive = small, poorly fitted or top-dose-only effect, or another doubt; inactive = no such curve, though single readings can be large; an effect the other way counts as inactive or inconclusive.

Legend:
[1] = qHTS to identify inhibitors of the type 1 interferon - major histocompatibility complex class I in skeletal muscle: primary screen against the NCATS Pharmaceutical Collection (AID 1347407);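 also: luminescence of HiBiT knocked into endogenous HLA-B as interferon-induced MHC class I level; % is scaled to controls: 0 for no effect and ±100 for the full control effect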
Method in brief: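 Immortalized human myoblasts (C25cl48) with HiBiT knocked into endogenous HLA-B*08:01 were stimulated with 4.0 ng/ml IFN-beta and treated with compounds ([…] top 46 uM) for 24 hrs at 37 C. HiBiT lytic luminescence read.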

[2] = biological target: Protein phosphatase 1D (Homo sapiens) (UniProt O15297); assay: RapidFire Mass Spectrometry qHTS Assay for Modulators of WT P53-Induced Phosphatase 1 (WIP1) (AID 1347424);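 also: amount of dephosphorylated VEPPL-S-QETFS peptide product formed by WIP1; series mostly up to about 63 µM; plate controls were DMSO wells for no effect and GSK830371 inhibitor control at 10 µM for full effect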
Chain of Protein phosphatase 1D (Homo sapiens) (O15297 whole entry, looked up): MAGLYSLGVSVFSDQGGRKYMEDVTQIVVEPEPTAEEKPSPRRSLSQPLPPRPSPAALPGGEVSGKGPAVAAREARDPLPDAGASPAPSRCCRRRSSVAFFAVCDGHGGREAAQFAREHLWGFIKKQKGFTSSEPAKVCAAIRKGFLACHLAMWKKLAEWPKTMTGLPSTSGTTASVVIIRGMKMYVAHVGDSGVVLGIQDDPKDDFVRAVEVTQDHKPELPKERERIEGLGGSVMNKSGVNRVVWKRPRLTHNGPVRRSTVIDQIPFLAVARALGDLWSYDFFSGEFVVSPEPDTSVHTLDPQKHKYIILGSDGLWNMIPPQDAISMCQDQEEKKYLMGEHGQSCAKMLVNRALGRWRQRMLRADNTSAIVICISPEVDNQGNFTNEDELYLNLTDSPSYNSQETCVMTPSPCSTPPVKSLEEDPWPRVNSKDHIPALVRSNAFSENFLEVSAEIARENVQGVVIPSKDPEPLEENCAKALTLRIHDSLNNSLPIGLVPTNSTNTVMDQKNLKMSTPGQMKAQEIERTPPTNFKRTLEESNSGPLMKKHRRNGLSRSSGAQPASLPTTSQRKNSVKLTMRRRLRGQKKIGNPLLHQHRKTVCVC
Method in brief: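 Mass-spectrometric measurement of dephosphorylated peptide after a 5 min room-temperature reaction of 10 nM WIP1 with 2 uM phosphopeptide, following 1 h compound preincubation in 30 mM MgCl2 buffer.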

[3] = biological target: Protein phosphatase 1D (Homo sapiens) (UniProt O15297); assay: Rhodamine-PBP qHTS Assay for Modulators of WT P53-Induced Phosphatase 1 (WIP1) (AID 1347425); also: % of control where 0% means no effect
Method in brief: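 WIP1 (5 nM final) was preincubated with compound for 1 hour at room temperature. It then dephosphorylated 10 uM VEPPL-pS-QETFS peptide in Tris-HCl pH 7.5 with 30 mM MgCl2. Released Pi was detected by 10 uM Rh-PBP fluorescence (ex 525/em 598 nm) read at 1-min intervals for 11 min, as delta f1 - f0.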

[4] = Primary qHTS for inhibitors of La Crosse Virus (LACV) - induced cell death in SH-SY5Y cells (AID 1508616);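 also: top concentration of the series differs between compounds; 0% = infected DMSO wells and 100% = uninfected DMSO wells; higher means more rescue of cells from virus-induced death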
Method in brief: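 SH-SY5Y, 6000 cells/well; cpd via pin tool in DMSO; LACV 0.01 MOI; 6 d 37C 5% CO2; ATPLite, 5 min RT; luminescence normalized to ±virus DMSO controls.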

[5] = biological target: Calcium and integrin-binding protein 1 (Homo sapiens) (UniProt Q99828); assay: Primary qHTS for Identification of Calcium Integrin Binding Protein 1 (CIB1) Competitor (AID 1508620);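 also: GST tagged CIB1 binding a fluorescein labelled alphaIIb integrin peptide tracer; top concentration of the series differs between compounds; % is scaled to controls: 0 for no effect and ±100 for the full control effect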
Chain of Calcium and integrin-binding protein 1 (Homo sapiens) (Q99828 whole entry, looked up): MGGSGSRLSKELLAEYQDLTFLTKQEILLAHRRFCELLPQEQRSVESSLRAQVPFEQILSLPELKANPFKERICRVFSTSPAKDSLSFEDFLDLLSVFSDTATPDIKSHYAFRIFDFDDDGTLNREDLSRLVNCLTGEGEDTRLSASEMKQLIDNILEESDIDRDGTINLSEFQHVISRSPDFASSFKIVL
Method in brief: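 Fluorescence polarization competition: CIB1-GST (1 uM final) preincubated with compound 15 min at room temperature, then FITC-labeled alphaIIb peptide (100 nM final) added for another 15 min. Polarization read at Ex 480/Em 540.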

[6] = A High-Content qHTS Against Drug Library for the Identification of Small Molecules that Inhibit DYT1 Early Onset Primary Dystonia-Associated Cell Pathology (AID 1645839; calls by dose curve; also: series mostly up to about 46 µM)
Method in brief: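 Induced EGFP-delE TorsinA cells are imaged after 48 h of compound treatment. Punctate fusion-protein distribution gives the %pathology value, while nuclei counts flag toxicity. Wild-type EGFP-hTOR1A cells define the normal pattern.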

[7] = biological target: Cytochrome P450 2D6 (Homo sapiens) (UniProt P10635); assay: Cytochrome P450 family 2 subfamily D member 6 (CYP2D6) small molecule antagonists: luciferase biochemical (cell-free) qHTS assay (AID 1645840; active = well fitted curve in the direction sought with a large enough effect in the repeat runs; an effect the other way counts as inactive or inconclusive; also: nearly all actives have a fitted effect of over 55% in size; also: potency is read from the fitted curve at half-maximal effect)
Chain of Cytochrome P450 2D6 (Homo sapiens) (P10635 whole entry, looked up): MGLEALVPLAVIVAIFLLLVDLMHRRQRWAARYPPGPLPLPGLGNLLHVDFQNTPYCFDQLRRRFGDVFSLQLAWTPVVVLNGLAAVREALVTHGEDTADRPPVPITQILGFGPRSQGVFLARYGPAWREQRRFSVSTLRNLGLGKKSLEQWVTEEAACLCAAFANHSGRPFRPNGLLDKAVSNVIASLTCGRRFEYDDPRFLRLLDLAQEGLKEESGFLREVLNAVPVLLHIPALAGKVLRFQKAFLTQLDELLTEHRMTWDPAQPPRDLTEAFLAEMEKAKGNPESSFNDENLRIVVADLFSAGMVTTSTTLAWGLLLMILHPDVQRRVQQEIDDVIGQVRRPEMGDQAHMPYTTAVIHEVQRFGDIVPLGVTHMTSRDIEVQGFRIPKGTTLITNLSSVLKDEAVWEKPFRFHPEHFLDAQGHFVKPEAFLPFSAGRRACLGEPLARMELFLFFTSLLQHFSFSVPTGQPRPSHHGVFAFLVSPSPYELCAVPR
Method in brief: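 P450-Glo CYP2D6 system: proluciferin substrate converted by enzyme to luciferin, read by luminescence proportional to activity. Enzyme-substrate mix with compound 10 min at room temperature, then NADPH regeneration 1 h before detection reagent.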

[8] = Primary qHTS for inhibitors of nuclear receptor binding SET domain protein 2 (NSD2) in an isogenic RCH-ACV NSD2 p.E1099K mutant (9B) (AID 1645876); also: nearly all actives have a fitted effect of over 70% in size
[9] = biological target: Cytochrome P450 2C9 (Homo sapiens) (UniProt P11712); assay: Cytochrome P450 family 2 subfamily C member 9 (CYP2C9) small molecule antagonists: luciferase biochemical (cell-free) qHTS assay (AID 1645842; active = well fitted curve in the direction sought with a large enough effect in the repeat runs; an effect the other way counts as inactive or inconclusive; also: nearly all actives have a fitted effect of over 55% in size; also: potency is read from the fitted curve at half-maximal effect)
Chain of Cytochrome P450 2C9 (Homo sapiens) (P11712 whole entry, looked up): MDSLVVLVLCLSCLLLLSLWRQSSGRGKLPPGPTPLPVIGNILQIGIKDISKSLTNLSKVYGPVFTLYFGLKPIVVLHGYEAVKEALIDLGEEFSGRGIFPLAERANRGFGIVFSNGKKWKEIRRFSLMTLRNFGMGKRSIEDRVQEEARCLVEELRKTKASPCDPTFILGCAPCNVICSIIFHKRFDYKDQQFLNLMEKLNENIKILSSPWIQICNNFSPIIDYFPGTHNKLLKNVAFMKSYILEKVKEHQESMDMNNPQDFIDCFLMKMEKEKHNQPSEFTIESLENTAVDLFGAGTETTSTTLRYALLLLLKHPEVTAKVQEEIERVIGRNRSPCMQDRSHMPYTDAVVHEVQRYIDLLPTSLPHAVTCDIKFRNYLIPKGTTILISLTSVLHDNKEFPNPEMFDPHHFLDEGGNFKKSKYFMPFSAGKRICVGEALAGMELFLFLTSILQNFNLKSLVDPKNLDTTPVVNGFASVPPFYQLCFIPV
Method in brief: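 P450-Glo CYP2C9 system: proluciferin substrate with enzyme in mix containing 0.4% BSA, 10 min at room temperature, then NADPH regeneration solution added and incubated 1 h at 37C. Detection reagent stopped reaction; luminescence read after 20 min as RLU.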

[10] = Primary qHTS for small molecule stabilizers of the endoplasmic reticulum resident proteome: Secreted ER Calcium Modulated Protein (SERCaMP) assay (AID 1508630); also: % is scaled to controls: 0 for no effect and ±100 for the full control effect
Method in brief: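 The SH-SY5Y reporter protocol was run at 3 concentrations up to 38.3 uM (primary) or 11 concentrations (follow-up): 16 h compound, 100 nM thapsigargin for 4 h, then extracellular luciferase luminescence.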

[11] = qHTS to identify inhibitors of the type 1 interferon - major histocompatibility complex class I in skeletal muscle: primary screen against the NCATS Mechanism Interrogation Plate v5.0 (MIPE) Libary (AID 1347411);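 also: plate controls were vehicle for no effect and reference inhibitor for full effect; nearly all actives have a fitted effect of over 65% in size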
Method in brief: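 Seed engineered human myoblasts (HLA-B HiBit) in medium without dexamethasone containing 4 ng/ml IFN-beta; after 1 hr add compound titrations (top 46 uM final). Incubate 24 hrs at 37 C, lyse 10 min with HiBiT reagent, read luminescence.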

[12] = Cell Viability qHTS for small molecule stabilizers of the endoplasmic reticulum resident proteome (AID 1508629); conditions: cell viability counter-screen, 100 nM thapsigargin for final 4 h;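 also: human SH-SY5Y neuroblastoma cells carrying the GLuc-SERCaMP reporter; compound exposure about 46 h in total before the viability read; % is scaled to controls: 0 for no effect and ±100 for the full control effect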
[13] = biological target: N-terminal Xaa-Pro-Lys N-methyltransferase 1 (Homo sapiens) (UniProt Q9BV86); assay: Confirmatory qHTS for Inhibitors of N-terminal methyltransferase 1 (NTMT1): MTaseGlo Assay (AID 1645874); conditions: NTMT1 enzyme, MTase-Glo SAH luminescence; also: potency is read from the fitted curve at half-maximal effect; nearly all actives have a fitted effect of over 65% in size
Chain of N-terminal Xaa-Pro-Lys N-methyltransferase 1 (Homo sapiens) (Q9BV86 whole entry, looked up): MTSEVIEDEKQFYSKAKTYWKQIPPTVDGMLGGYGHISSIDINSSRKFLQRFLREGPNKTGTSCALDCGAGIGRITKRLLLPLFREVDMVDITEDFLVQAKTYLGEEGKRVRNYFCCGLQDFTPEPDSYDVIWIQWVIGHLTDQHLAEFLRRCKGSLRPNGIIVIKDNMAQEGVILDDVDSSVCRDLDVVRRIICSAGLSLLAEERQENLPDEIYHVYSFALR
Method in brief: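 Inhibition was derived from luminescence after SAH-to-ATP conversion, scaled between no-enzyme and DMSO wells, then fitted by 4-parameter Hill. Conditions: 125 nM NTMT1, 100 uM SAM, 1 uM SPKRIA, 30 min RT.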

[14] = qHTS for inhibitors of adenylyl cyclases using a fission yeast platform: a pilot screen against the NCATS LOPAC library (AID 1347410);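 also: plate controls were DMSO vehicle for no effect and DPI positive control for full effect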
Method in brief: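 S. pombe CHP2027 (AC9-GNAS-PDE4D2) carrying PKA-repressed fbp1-GFP, incubated 18 h at 30C in EMM with LOPAC compounds at up to 57 uM. GFP gain-of-signal read by laser scanning cytometry; DMSO negative control.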

[15] = Validation qHTS assay for inhibitors of Activation Induced Cytidine Deaminase (AID): UDG Counterscreen signal (AID 1347427); also: 0% is about no effect
Method in brief: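 Fluorescence at 560 nm excitation, 665 nm emission reports UDG signal after 250 mM NaOH (2x) addition and 30 min. Enzymes (AID 1 uM, UDG 2 U/mL, at 4/3x) preincubated 10 min with compound, then 4 h with 4x 250 nM DJC20/DJC23 substrate at room temperature.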

[16] = biological target: Single-stranded DNA cytosine deaminase (Homo sapiens) (UniProt Q9GZX7); assay: Validation qHTS assay for inhibitors of Activation Induced Cytidine Deaminase (AID): AID signal (AID 1347429); also: % is scaled to controls: 0 for no effect and ±100 for the full control effect
Chain of Single-stranded DNA cytosine deaminase (Homo sapiens) (Q9GZX7 whole entry, looked up): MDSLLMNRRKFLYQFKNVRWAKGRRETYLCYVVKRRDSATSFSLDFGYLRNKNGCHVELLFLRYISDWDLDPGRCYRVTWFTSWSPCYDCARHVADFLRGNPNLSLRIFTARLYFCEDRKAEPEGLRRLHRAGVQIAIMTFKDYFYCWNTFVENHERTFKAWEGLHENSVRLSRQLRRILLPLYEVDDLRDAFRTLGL
Method in brief: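 Steps: dispense AID with UDG; pin-transfer compound up to 114 uM final; add DJC20/DJC23 substrate and hold 4 hr at room temperature; add NaOH, hold 30 min; read FRET signal (540/590 nm).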

[17] = biological target: Calcium and integrin-binding protein 1 (Homo sapiens) (UniProt Q99828); assay: Validation qHTS for Identification of Calcium Integrin Binding protein 1 (CIB1) Competitor (AID 1508618); also: % is scaled to controls: 0 for no effect and ±100 for the full control effect
Method in brief: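 Fluorescence polarization with 1 uM CIB1-GST and 100 nM FITC-alphaIIb peptide in HEPES pH 7.4, NaCl, 5 mM CaCl2, Tween20. Compounds at up to 114 uM final, preincubated with protein 15 min; read after 15 min more at RT.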

[18] = biological target: Papain (Carica papaya) (UniProt P00784); assay: Primary qHTS assay for inhibitors of the protease papain (AID 1645873)
Chain of Papain (Carica papaya) (P00784 whole entry, looked up): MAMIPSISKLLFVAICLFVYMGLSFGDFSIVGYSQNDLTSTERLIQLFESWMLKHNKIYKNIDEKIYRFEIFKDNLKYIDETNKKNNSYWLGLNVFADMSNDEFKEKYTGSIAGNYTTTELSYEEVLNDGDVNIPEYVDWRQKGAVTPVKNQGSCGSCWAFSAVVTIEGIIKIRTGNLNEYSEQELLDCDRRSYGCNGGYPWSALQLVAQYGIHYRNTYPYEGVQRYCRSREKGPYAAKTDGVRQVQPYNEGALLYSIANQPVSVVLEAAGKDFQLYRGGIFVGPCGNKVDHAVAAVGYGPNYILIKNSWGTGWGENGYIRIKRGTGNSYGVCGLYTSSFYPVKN

C=CCCCCCCCCC(=O)O
inactive: Potency [1] | Potency [2] | outcome [3] | Potency [4] | Potency [5] | Potency [6] | Potency [7] | Potency [8]

CO[C@@]1(NC(=O)Cc2cccs2)C(=O)N2C(C(=O)O)=C(COC(N)=O)CS[C@@H]21
inactive: Potency [1] | Potency [2] | outcome [3] | Potency [4] | Potency [5] | Potency [6] | Potency [7] | Potency [9] | Potency [8]

CCOc1ccc2nc(S(N)(=O)=O)sc2c1
inactive: Potency [1] | Potency [2] | outcome [3] | Potency [4] | Potency [5] | Potency [10] | Potency [6] | Potency [7]

O=C(O)Cc1cccc(-c2cc(CCCCCCc3ccc(O[C@H]4O[C@H](CO)[C@@H](O)[C@H](O)[C@@H]4O)c(-c4cccc(CC(=O)O)c4)c3)ccc2O[C@H]2O[C@H](CO)[C@@H](O)[C@H](O)[C@@H]2O)c1
inactive: activity change, negative = inhibition [1] -3.38% [at 0.727 µM] | activity change, negative = inhibition [2] -6.57% [at 0.505 µM] | activity change, negative = inhibition [3] -0.323% [at 0.575 µM] | activity change [4] -19% [at 0.0343 µM] | activity change, negative = inhibition [5] -8.49% [at 1.07 µM] | % pathology change, negative = correction [6] -6.26% [at 0.369 µM] | activity change, negative = inhibition [7] -6.59% [at 0.91 µM] | activity change, negative = inhibition [9] 11.7% [at 0.91 µM] | activity change, negative = viability loss [8] 9.79% [at 0.588 µM]

C[N+]1(C)[C@@H]2CC(OC(=O)[C@H](CO)c3ccccc3)C[C@H]1[C@@H]1O[C@@H]12 (stereo not given in full)
inactive: Potency [1] | Potency [11] | Potency [2] | outcome [3] | Potency [4] | Potency [10] | Potency [6] | Potency [7] | Potency [8]

Cc1ccc(O)c(-n2nc3ccccc3n2)c1
inactive: Potency [1] | Potency [2] | outcome [3] | Potency [4] | Potency [5] | Potency [10] | Potency [6] | Potency [8]

O=C(O)Cc1ccc2c(c1)C(=O)c1ccccc1CO2
inactive: Potency [1] | Potency [2] | outcome [3] | Potency [4] | Potency [5] | max response [12] 16.2% | Potency [6] | Potency [7] | Potency [9] | Potency [8]

CNC(=O)c1c(I)c(NC(=O)CCCCC(=O)Nc2c(I)c(C(=O)O)c(I)c(C(=O)NC)c2I)c(I)c(C(=O)O)c1I
inactive: Potency [1] | Potency [2] | outcome [3] | Potency [4] | Potency [5] | Potency [10] | Potency [6] | Potency [7] | Potency [9] | Potency [8]

Cc1nc2ccccc2n1Cc1ccc(Cl)cc1
inactive: Potency [1] | Potency [2] | outcome [3] | Potency [4] | Potency [5] | Potency [6]
active: Potency [7] 7.76 µM | Potency [9] 11 µM

CN1CCN(c2cc3c(nn2)Oc2ccccc2N3C)CC1
inactive: Potency [1] | Potency [2] | outcome [3] | activity change [4] 13.6% [at 1.78 µM] | Potency [5] | Potency [10] | Potency [6] | Potency [7]

Cc1ccc2c(n1)Oc1ccc(C(C)C(=O)OCC(=O)N(C)C)cc1C2 (stereo not given)
inactive: Potency [1] | Potency [2] | outcome [3] | Potency [4] | Potency [10] | Potency [6] | Potency [8]

C/C(=N\O)c1ccc(OCC(=O)N2CCCCC2)cc1
inactive: Potency [1] | Potency [2] | outcome [3] | Potency [4] | Potency [5] | Potency [6] | Potency [7] | Potency [8]

CCCCCCCCCCCCOCCO
inactive: Potency [1] | Potency [2] | outcome [3] | Potency [4] | Potency [5] | Potency [6] | Potency [9] | Potency [8]

Cc1c(N)c(=O)n(-c2ccccc2)n1C
inactive: Potency [1] | Potency [2] | outcome [3] | Potency [4] | Potency [10] | Potency [6] | Potency [7] | Potency [8]

Clc1ccccc1-c1nc(-c2ccncc2)no1
active: Potency [7] 3.47 µM | Potency [9] 5.49 µM | Potency [13] 25.1 µM
inactive: Potency [1] | Potency [2] | outcome [3] | Potency [4] | Potency [10] | Potency [6]

O=C(/C=C/c1ccccc1)NCCO
active: Potency [9] 5.49 µM
inactive: Potency [1] | Potency [2] | outcome [3] | Potency [4] | Potency [5] | Potency [10]

CCCCCCCCCCCCCCCC(=O)OC(C)C
inactive: Potency [1] | Potency [2] | outcome [3] | Potency [4] | Potency [10] | Potency [6] | Potency [9] | Potency [8]

CN1CC(=O)N/C1=N/C(=O)Nc1cccc(Cl)c1
inactive: Potency [1] | outcome [14] | Potency [2] | outcome [3] | Potency [15] | Potency [16] | Potency [4] | outcome [17] | Potency [5] | Potency [10] | Potency [6] | Potency [9] | Potency [18] | Potency [8]

c1ccc2sc(SSc3nc4ccccc4s3)nc2c1
inactive: Potency [1] | Potency [2] | outcome [3] | activity change [4] 7.43% [at 1.78 µM] | Potency [10] | Potency [6] | Potency [7]

CCCCCCCC/C=C/C(=O)O
inactive: Potency [1] | Potency [2] | outcome [3] | Potency [4] | Potency [5] | Potency [10] | Potency [6] | Potency [7]

NCCO
inactive: Potency [1] | Potency [2] | outcome [3] | Potency [4] | Potency [5] | Potency [6] | Potency [7] | Potency [9] | Potency [8]
